Screening data deposited in PubChem by National Center for Advancing Translational Sciences (NCATS).
DT40 TDP1 CPT = qHTS for Inhibitors of human tyrosyl-DNA phosphodiesterase 1 (TDP1): qHTS in cells in presence of CPT. Potency, µM (series often up to 46.2 µM), usual class: inhibitors. hit rate 12% among 420,000. chicken DT40 Tdp1-/-;hTDP1 cells + 20 nM CPT, ATP luminescence, 48 h; note: nearly all actives have a fitted effect of over 55% in size
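Cell growth measured by CellTiter-Glo luminescence after a minimum 48 h, 37 C compound exposure with 20 nM CPT in Tdp1-knockout DT40 cells stably expressing hTDP1, seeded 400/well; qHTS titration format.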
TDP1 cell noCPT = qHTS for Inhibitors of human tyrosyl-DNA phosphodiesterase 1 (TDP1): qHTS in cells in absence of CPT | DT40 Tdp1-/- hTDP1 cells, no CPT, ATP luminescence, 48 h | Potency, µM (series often up to 46.2 µM), actives largely listed as inhibitors | hit rate 15% among 420,000; note: nearly all actives have a fitted effect of over 55% in size
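Camptothecin absent (DMSO only). Human TDP1-complemented DT40 knockout cells, 400 cells/well, 37 °C for minimum 48 hr; ATP measured via CellTiter-Glo, 30 min dark incubation, luminescence.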
TDP1 block = qHTS Assay for Inhibitors of Tyrosyl-DNA Phosphodiesterase (TDP1). Tyrosyl-DNA phosphodiesterase 1 (Homo sapiens), Q9NUW8. recombinant TDP1, AlphaScreen DNA substrate cleavage. Potency, µM (titrated, usually from 130 µM), actives largely listed as inhibitors. hit rate 0.28% among 350,000. AID 485290, 2010; note: nearly all actives have a fitted effect of over 40% in size
Target sequence (Q9NUW8 whole entry, looked up): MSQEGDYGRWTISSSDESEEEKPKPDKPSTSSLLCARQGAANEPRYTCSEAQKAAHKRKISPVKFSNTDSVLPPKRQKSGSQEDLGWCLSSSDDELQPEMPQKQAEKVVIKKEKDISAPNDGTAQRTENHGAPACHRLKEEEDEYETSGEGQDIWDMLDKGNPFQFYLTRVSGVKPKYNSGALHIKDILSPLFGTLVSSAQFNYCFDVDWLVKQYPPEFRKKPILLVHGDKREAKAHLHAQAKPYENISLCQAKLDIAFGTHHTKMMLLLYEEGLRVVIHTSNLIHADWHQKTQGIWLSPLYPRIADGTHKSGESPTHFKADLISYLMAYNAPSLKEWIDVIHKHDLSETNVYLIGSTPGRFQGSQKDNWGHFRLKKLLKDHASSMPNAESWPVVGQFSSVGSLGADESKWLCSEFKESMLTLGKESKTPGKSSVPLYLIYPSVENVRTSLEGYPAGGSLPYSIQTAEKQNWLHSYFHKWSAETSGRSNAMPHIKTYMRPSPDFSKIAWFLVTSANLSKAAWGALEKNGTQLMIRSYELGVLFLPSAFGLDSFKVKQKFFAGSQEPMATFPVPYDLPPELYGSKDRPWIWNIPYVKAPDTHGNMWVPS
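Recombinant human Tdp1 (E. coli-expressed, 1 nM final) preincubated with compounds 15 min at room temperature, then 5'-biotin/3'-phosphotyrosine-FITC DNA substrate (15 nM final) added for 5 min. AlphaScreen beads (10 ug/ml final) added 10 min; cleavage lowers signal.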
uPA generation = qHTS for Inhibitors of Cell Surface uPA Generation | cell surface uPA generation assay, qHTS | Potency, µM (titrated, usually from 38.3 µM), hits mostly inhibitors | hit rate 0.31% among 330,000; active = well fitted inhibition curve with a large enough effect; inconclusive = small, poorly fitted or top-dose-only effect; inactive = no such curve, though single readings can be large or run the other way; tested in mouse RAW 264.7 cells; note: nearly all actives have a fitted effect of over 55% in size
miR-21 act = qHTS Assay for Modulators of miRNAs and/orActivators of miR-21; 340,000 tested, under 10 active; HeLa miR-21 FLuc reporter, luciferase, 48 h; Potency, µM (titrated, usually from 38.3 µM), usual class: activators;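 note: miR-21 action dims this reporter so a rising signal means less miR-21 action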
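HeLa miR-21-FLuc reporter line, endogenous miR-21; 2000 cells/well in DMEM/10% FBS; compound titration up to ~40uM final, 48 h, 37 degree Celsius; luciferase detection reagent, 15 min lysis, CCD luminescence.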
Hits are given with their value; ! = not active in a repeat. Only some compounds are listed: those with a hit (about 16% of all), similar ones and a draw of the others. Unless noted, calls come from the whole dose curve; as a rule, active = well fitted curve in the direction sought with a large enough effect; inconclusive = small, poorly fitted or top-dose-only effect, or another doubt; inactive = no such curve, though single readings can be large; an effect the other way counts as inactive or inconclusive.

How did COc1cccc(CN(C)CC(O)COc2cc(Cl)ccc2Cl)c1 (configuration not stated) do in these assays?
DT40 TDP1 CPT: inconclusive; TDP1 cell noCPT: inconclusive; uPA generation: inactive; miR-21 act: inactive

What do the screens show for `S=C(Nc1cccc2ccccc12)NC1CCCCC1`?
DT40 TDP1 CPT: inconclusive; TDP1 cell noCPT: 16.4µM; TDP1 block: inactive; uPA generation: inactive; miR-21 act: inactive

Results for O=C(CN1C(=O)NC2(CCCCC2)C1=O)Nc1ccc(F)cc1 ?
DT40 TDP1 CPT: inactive; TDP1 cell noCPT: inactive; TDP1 block: inactive; uPA generation: inactive; miR-21 act: inactive

How did O=C(Nc1ccc(S(=O)(=O)N2CCCCC2c2cccnc2)cc1)c1ccc(F)cc1 (configuration not stated) do in these assays?
DT40 TDP1 CPT: 23.1µM; TDP1 cell noCPT: 18.4µM; TDP1 block: inactive; miR-21 act: inconclusive

How did C/C(N)=C(/C#N)C(=O)COC(=O)c1ccccc1Cc1ccccc1 do in these assays?
DT40 TDP1 CPT: inconclusive; TDP1 cell noCPT: inconclusive; TDP1 block: inactive; uPA generation: inactive; miR-21 act: inactive

How did O=[N+]([O-])c1ccn(-c2nc(-c3cccs3)cc(C(F)(F)F)n2)n1 do in these assays?
DT40 TDP1 CPT: inactive; TDP1 cell noCPT: inactive; TDP1 block: inactive; uPA generation: inactive; miR-21 act: inactive

What do the screens show for `O=C(c1cc2sccc2n1Cc1ccc(F)cc1)N1CCCc2ccccc21`?
DT40 TDP1 CPT: inconclusive; TDP1 cell noCPT: 23µM; TDP1 block: inactive; uPA generation: inactive; miR-21 act: inactive

How did Cn1ncc(Br)c1NC(=O)c1cc(Cl)cc(Cl)c1 do in these assays?
DT40 TDP1 CPT: inactive; TDP1 cell noCPT: inactive; uPA generation: inactive; miR-21 act: inactive

Results for Cc1ccc2nc(C3CCCCC3)c(Cc3ccccc3)n2c1 ?
DT40 TDP1 CPT: 15µM; TDP1 cell noCPT: 16µM

Results for Cc1sc2ncnc(NCC(C)(C)N3CCOCC3)c2c1C ?
DT40 TDP1 CPT: 2.06µM; TDP1 cell noCPT: 1.46µM; TDP1 block: inactive; uPA generation: inactive; miR-21 act: inactive

What do the screens show for `COc1cc2ncc3c(-c4ccccc4)nn(CC(=O)NC4CCCCC4)c3c2cc1OC`?
DT40 TDP1 CPT: 14.6µM; TDP1 cell noCPT: 14.6µM; TDP1 block: inactive; miR-21 act: inactive

How did COc1ccc(CN(C(=O)Cc2c[nH]c3ccccc23)C(C(=O)NC2CCCCC2)c2ccc(C)o2)cc1 (configuration not stated) do in these assays?
DT40 TDP1 CPT: inconclusive; TDP1 cell noCPT: 18µM; TDP1 block: inactive; uPA generation: inactive; miR-21 act: inactive

How did COc1cc(C2Nc3ccc4ncccc4c3C3=C2C(=O)CCC3)ccc1O (configuration not stated) do in these assays?
DT40 TDP1 CPT: 5.8µM; TDP1 cell noCPT: 3.7µM; TDP1 block: inactive; uPA generation: inactive; miR-21 act: inactive

Results for COc1cc(CNn2cn[nH]c2=S)cc(Br)c1OCc1ccccc1F ?
DT40 TDP1 CPT: inconclusive; TDP1 cell noCPT: inactive; TDP1 block: inactive; uPA generation: inactive; miR-21 act: inactive

Results for CCN1/C(=C2\C(=O)N(C)C(=S)N2C)C=Cc2cc(C)ccc21 ?
DT40 TDP1 CPT: inconclusive; TDP1 cell noCPT: inconclusive; TDP1 block: inactive; uPA generation: inactive; miR-21 act: inactive

Results for CCC(C(=O)NCc1ccccc1)n1c(-c2ccc3c(c2)CCO3)nc2ccccc21 (configuration not stated) ?
DT40 TDP1 CPT: 15µM; TDP1 cell noCPT: inconclusive

What do the screens show for `COc1cccc(C(=O)Nc2cccc(-c3ccc(N4CCOCC4)nn3)c2)c1OC`?
DT40 TDP1 CPT: inconclusive; TDP1 cell noCPT: 23µM; TDP1 block: inactive; uPA generation: inactive

How did Oc1c(C(Nc2cccc(C(F)(F)F)c2)c2ccncc2)ccc2cccnc12 (configuration not stated) do in these assays?
DT40 TDP1 CPT: 16µM; TDP1 cell noCPT: 18µM; TDP1 block: inactive; uPA generation: inactive; miR-21 act: inactive

How did COC1=C(OC)C(=O)c2ccccc2C1=O do in these assays?
DT40 TDP1 CPT: 7.9µM; TDP1 cell noCPT: 8.9µM
